Bioassay records from PubChem.
HGIII-sPLA2 inh: Inhibits HGIII-sPLA2 liposome hydrolysis, primary screen. QFRET BODIPY PC-A2 liposome hydrolysis, fluorescence. inhibition, % at 12.2 µM. 370,000 compounds, 0.56% hits;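 active means inhibition above mean plus 3 SD of compounds lying within the high and low control bounds, cut at about 19% in these data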;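 further: 0% = median of test compound wells and 100% = no enzyme DMSO wells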
Target sequence (Q9NZ20 whole entry, looked up): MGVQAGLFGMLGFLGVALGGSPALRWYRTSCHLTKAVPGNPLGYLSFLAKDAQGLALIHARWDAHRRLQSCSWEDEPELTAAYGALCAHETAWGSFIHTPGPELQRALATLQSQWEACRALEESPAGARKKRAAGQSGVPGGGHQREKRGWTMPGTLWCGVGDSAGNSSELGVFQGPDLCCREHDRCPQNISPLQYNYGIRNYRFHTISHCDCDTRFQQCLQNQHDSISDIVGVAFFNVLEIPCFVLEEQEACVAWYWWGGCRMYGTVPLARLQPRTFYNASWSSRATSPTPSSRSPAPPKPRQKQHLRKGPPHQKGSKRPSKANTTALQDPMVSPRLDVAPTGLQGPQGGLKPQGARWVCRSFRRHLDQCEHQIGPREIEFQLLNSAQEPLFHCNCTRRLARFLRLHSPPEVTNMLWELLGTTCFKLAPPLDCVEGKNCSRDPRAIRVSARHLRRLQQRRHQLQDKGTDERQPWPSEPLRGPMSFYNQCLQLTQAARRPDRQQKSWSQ
AI-2 QS modul: modulators of Vibrio harveyi AI-2 quorum sensing system; Vibrio harveyi JMH597 AI-2 luminescence/OD600 ratio, 9 h; stronger effect = lower value; strain lacks LuxN and CqsS sensors; 0 = neutral-control median; 300,000 compounds, 0.4% hits; activity change, % at 7.5 µM; AID 2094; in the data active means activity change below about -75%, passing the limit was not always enough;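 further: luminescence divided by OD600 gain over 9 h not by final OD600 alone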
ARNT TACC3 PPI: ARNT/TACC3 interaction disruption; Q9Y6A5; AlphaScreen His-ARNT PAS-B/GST-TACC3 binding, luminescence; TACC3 fragment carries E629A point mutation; 390,000 compounds, 0.66% hits; inhibition, % at 9.99 µM;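 active means mean inhibition of replicates at least 50% and at least half of replicates each reaching 50%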;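 further: 0% = complete ARNT plus TACC3 wells and 100% = ARNT alone without TACC3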
Rin1-Abl PPI inh: blocks binding of human Rin1 to Abl; P00519+Q13671; TR-FRET Rin1/Abl binding, biochemical; inhibition, % at 7.35 µM; 360,000 compounds, 0.4% hits; in the data active means inhibition above about 5%, passing the limit was not always enough
hGIII sPLA2 conf: human GIII-sPLA2 inhibition, confirmation. shares compounds with HGIII-sPLA2 inh. recombinant hGIII-sPLA2, BODIPY PC-A2 QFRET fluorescence. inhibition, % at 12.2 µM. 2,000 compounds, 34% hits;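 active means mean inhibition across triplicates above the hit cutoff set in the earlier primary screen, cut at about 19% in these data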;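 further: 0% = enzyme with DMSO and 100% = DMSO wells lacking enzyme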
535nm interf: 535nm fluorescence interference, HGIII-sPLA2 counter-screen; shares compounds with HGIII-sPLA2 inh; BODIPY FL product fluorescence interference, QFRET; inhibition, % at 12.2 µM; 2,000 compounds, 8.5% hits; AID 743282;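 active means average inhibition above the solvent-only control mean plus 3 SD, cut at about 6% in these data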;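 further: 0% = DMSO with substrate plus product and 100% = DMSO with substrate alone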
535nm interf DR: 535nm optical interference dose response, HGIII-sPLA2 counter-screen. 240 tested, under 10 active. IC50, µM. BODIPY FL product fluorescence interference, cell-free. shares compounds with HGIII-sPLA2 inh;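 active means IC50 at or below 10 µM; inactive means IC50 above 10 µM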
* hit, by the source's call; · = no result given. An excerpt weighted towards active compounds, which were near 1.5% of everything screened.

SMILES	HGIII-sPLA2 inh	AI-2 QS modul	ARNT TACC3 PPI	Rin1-Abl PPI inh	hGIII sPLA2 conf	535nm interf	others
Cn1c(=O)c2c(ncn2CC(=O)OCC(=O)NC(c2ccccc2)c2ccccc2)n(C)c1=O	21.1*	10.0	6.1	5.4	-1.1	-4.9
C[C@@H]1CN([C@H](C)CO)C(=O)CCCn2nncc2CO[C@H]1CN(C)C(=O)Nc1cccc(Oc2ccccn2)c1	20.3*	·	-6.3	-3.4	-8.0	-10.4
Cc1nc2ncccn2c1-c1csc(Nc2ccc(S(N)(=O)=O)cc2)n1	1.4	4.4	8.6	-4.6	·	·
COc1ccc(NC(=O)N(C)C[C@H]2OCCCC[C@@H](C)Oc3ccc(NC(=O)Nc4ccc(C(F)(F)F)cc4)cc3C(=O)N([C@@H](C)CO)C[C@@H]2C)cc1	·	·	12.1	·	·	·
NC(=O)c1cc([N+](=O)[O-])ccc1NCc1cnccn1	20.4*	·	-4.9	-0.1	-6.5	-3.9
COc1ccc(/C=N/NC(=S)NCc2ccccc2)cc1OC	24.5*	12.7	2.9	-1.9	14.2	-5.3
CCn1c(-c2ccc3[nH]c(C)c(C)c3c2)n[nH]c1=S	13.0	2.6	-12.6	4.6	·	·
O=C(NNC(=O)c1ccc2ccccc2c1)Nc1ccc(F)cc1	-1.4	6.0	-9.6	-0.1	·	·
C[C@H](NC(=O)C[C@@H]1C=C[C@H](NC(=O)Cc2ccccn2)[C@H](CO)O1)c1ccccc1	·	·	-2.8	·	·	·
CN(c1ccccc1)S(=O)(=O)c1cccc(C(=O)Nc2ccc(N3CCOCC3)cc2)c1	-7.7	·	10.1	-1.2	·	·
CC=Cc1ccc2n(c1=O)C[C@H]1[C@H](CO)[C@@H](C(=O)NCC(F)(F)F)N(C(=O)c3cccnc3)[C@@H]21 (mixture of isomers)	·	·	-3.0	·	·	·
C/C(=N/NC(=O)CN(c1ccccc1)S(=O)(=O)c1ccccc1)c1ccccc1O	23.6*	24.7	-0.5	-1.3	14.7	-5.8
Cc1ccc(C)c(N2CCN(S(=O)(=O)c3c(C)noc3/C=C/N(C)C)CC2)c1	22.6*	40.9	5.7	-0.6	28.9*	-8.1	535nm interf DR=>122
COc1ccc(S(=O)(=O)Nc2ccc3cn[nH]c3c2)cc1C	-41.9	9.3	2.4	5.4	·	·
N#CC(C#N)c1ccnc2ccccc12	19.4*	·	·	-3.9	6.6	-2.1
CCOC(=O)CCCCCC(=O)Nc1ccc2c(c1)C(=O)N([C@@H](C)CO)C[C@H](C)[C@H](CN(C)S(=O)(=O)c1ccc(OC)cc1)OCCCC[C@H](C)O2	-19.4	·	·	8.1	·	·
CCSC1=NC(=O)/C(=C2/C=Cc3ccccc3N2CC)S1	20.6*	24.2	23.5	-2.8	46.3*	9.6*
O=C(O)/C=C/C(=O)NCCc1ccccc1	11.6	19.3	-6.2	2.5	·	·
O=[N+]([O-])c1cc2c(c([N+](=O)[O-])c1)Nc1ccccc1O2	21.1*	·	·	-8.8	44.8*	11.5*
CC(=NNC(=S)N1CCCCC1)c1cccc(C)n1	1.2	·	29.0	5.6	·	·
COc1cccc(/C=N/n2c(-c3cc(C)[nH]n3)n[nH]c2=S)c1	19.4*	14.9	2.2	0.7	22.5*	0.9
O=C(c1cccc(F)c1)N1CCCCN2[C@H](CO)[C@@H](c3ccc(-c4ccc(F)cc4)cc3)[C@@H]2C1	·	·	6.4	·	·	·
O=C(Nc1ccccc1-c1ccccc1)C1CCCC1	19.8*	4.9	-1.7	1.6	-2.0	-7.9
Cc1noc(C)c1S(=O)(=O)Nc1ccc2c(c1)C(=O)N([C@@H](C)CO)C[C@H](C)[C@H](CN(C)S(=O)(=O)c1cccs1)O2	·	·	-0.3	·	·	·
COc1ccccc1/C=C/C=N/n1c(-c2cc(C)[nH]n2)n[nH]c1=S	7.8	-3.4	-0.6	-1.8	·	·
COc1ccccc1NC(=S)NNC(=O)c1cc(C)nn1C	19.3*	13.4	2.7	-0.6	21.6*	-4.5
O=C(NNC(=O)c1cc2cc(Br)ccc2oc1=O)c1ccc(O)cc1O	20.3*	12.0	-0.1	5.4	26.2*	-0.3
C[C@H]1CN([C@@H](C)CO)C(=O)c2cc(NC(=O)CCC(F)(F)F)ccc2O[C@@H]1CN(C)S(=O)(=O)c1cn(C)cn1	·	·	2.8	·	·	·
Cc1onc(-c2ccccc2)c1C(=O)NC(=S)NNC(=O)c1ccc(O)cc1O	23.5*	-1.1	95.4*	-1.9	23.1*	2.6
CCC(=O)Nc1ccc2c(c1)C(=O)N(C)C[C@@H](OC)[C@@H](C)CN(C(=O)c1cnccn1)[C@H](C)CO2	·	·	-14.1	·	·	·
